# TDP1 cell noCPT – qHTS for Inhibitors of human tyrosyl-DNA phosphodiesterase 1 (TDP1): qHTS in cells in absence of CPT; DT40 Tdp1-/- hTDP1 cells, no CPT, ATP luminescence, 48 h; Potency, µM (highest dose often 46.2 µM), most hits filed as inhibitors; hit rate 15% among 420,000; AID 686978, 2013; also: nearly all actives have a fitted effect of over 55% in size
#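 DT40 Tdp1-/-;hTDP1 cells, no CPT (DMSO vehicle only), 400 cells/well; compounds pin-transferred; ≥48 hr, 37 °C; CellTiter-Glo 30 min RT dark, luminescence read.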
# MCF10A rereplic – A quantitative high throughput screen for small molecules that induce DNA re-replication in MCF 10a normal breast cells; hit rate 2.9% among 350,000; MCF 10A DNA re-replication, Hoechst nuclear intensity, 48 h; Potency, µM (highest dose often 46.1 µM), actives largely listed as activators; AID 624296, 2012; also: nearly all actives have a fitted effect of over 50% in size
# TDP1 cell CPT – qHTS for Inhibitors of human tyrosyl-DNA phosphodiesterase 1 (TDP1): qHTS in cells in presence of CPT; chicken DT40 Tdp1-/-;hTDP1 cells + 20 nM CPT, ATP luminescence, 48 h; Potency, µM (titrated, usually from 46.2 µM), hits mostly inhibitors; hit rate 12% among 420,000; also: nearly all actives have a fitted effect of over 55% in size
#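 Cell growth measured by CellTiter-Glo luminescence after a minimum 48 h, 37 C compound exposure with 20 nM CPT in Tdp1-knockout DT40 cells stably expressing hTDP1, seeded 400/well; qHTS titration format.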
# BCR signal inh – qHTS Assay to Find Inhibitors of Chronic Active B-Cell Receptor Signaling; hit rate 0.05% among 340,000; ABC-DLBCL IkBa-CBG/CBR reporter, luminescence ratio, 4 h; AID 493014, 2011; Potency, µM (series often up to 46.1 µM), most hits filed as inhibitors; active = well fitted inhibition curve with a large enough effect in the signal ratio, with a control signal flat, not every such curve was filed as active; inconclusive = small, poorly fitted or top-dose-only effect, or effect the other way, or a change in a side signal; the % refers to the signal ratio
#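 Doxycycline induced both beetle luciferases in TMD8 lymphoma cells; IKK-driven degradation limits the IkappaBalpha-fused green signal, while red luminescence normalises for cell number and nonspecific effects. Compounds tested up to 46 uM, 4 hrs.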
# IL1B secr inh – qHTS for Inhibitors of Inflammasome Signaling: IL-1-beta AlphaLISA Primary Screen. hit rate 4.7% among 360,000. activity change, % at 57.5 µM. THP-1 LPS/ATP IL-1B secretion, AlphaLISA, 16 h; active compounds read low. AID 743279, 2014; in the data active = activity change below about -50%; inconclusive = mostly about -30% to -49%
#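 THP-1 cells pretreated 1 hr with compounds (up to 57.5 uM final), then stimulated with LPS (250 ng/mL final) plus ATP (1.25 mM final); secreted IL-1B measured by AlphaLISA after 16 hr, decreased signal indicating inhibition.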
# SW480 rereplic – A quantitative high throughput screen for small molecules that induce DNA re-replication in SW480 colon adenocarcinoma cells; Potency, µM (doses to about 46.1 µM), actives largely listed as activators; hit rate 1.8% among 340,000; SW480 DNA re-replication, Hoechst DNA content imaging, 48 h; also: nearly all actives have a fitted effect of over 55% in size
#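 Image-based DNA-content assay: after two days of treatment, nuclei were labelled with the DNA dye Hoechst and imaged, and hits were compounds raising the count of nuclei showing high fluorescence intensity.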
# A number is an active result; . = inactive; ? = inconclusive; / = no result given; [ ] = another dose, or the depositor's remark. Sampled rows, rich in hits. Any-hit rate of the full collection: about 19%. Unless noted, calls follow the shape of the dose curve; as a rule, active = well fitted curve in the direction sought with a large enough effect; inconclusive = small, poorly fitted or top-dose-only effect, or another doubt; inactive = no such curve, though single readings can be large; an effect the other way counts as inactive or inconclusive.
SMILES,TDP1 cell noCPT,MCF10A rereplic,TDP1 cell CPT,BCR signal inh,IL1B secr inh,SW480 rereplic
COCCNc1nc(-c2ccc(C(=O)N(C)C)cc2)nc2ccccc12,.,/,.,/,/,/
Cc1nn(C)c(C)c1CNC(=O)c1cc2n(n1)C(C(F)(F)F)CC(c1cccs1)N2 (configuration not stated),5.8µM,.,10µM,.,.,.
COc1ccc(-c2ccnc(SCC(=O)Nc3ccccn3)n2)cc1,18µM,.,?,?,.,.
N#CCC(=O)Nc1ccc(C(=O)Nc2cccc(S(=O)(=O)N3CCCC3)c2)cc1,.,/,.,/,.,/
CCCNc1ncnc2nc[nH]c12,.,?,?,.,.,.
CC1(C(=O)NC(=S)NNC(=O)c2ccncc2)CCCCC1,16.4µM,.,13µM,?,.,9.2µM
O=C(NC(=O)c1ccccc1F)Nc1nc(-c2cccs2)cc(C(F)(F)F)n1,?,.,23µM,.,.,.
C(=N\Nc1ccccc1)/c1ccc(N2CCOCC2)cc1,.,.,?,?,.,.
COc1ccc(NC(=O)C2CCN(S(C)(=O)=O)CC2)cc1,.,?,.,.,.,.
O=C(NCCc1ccccc1)c1cc2sccc2n1Cc1ccc(F)cc1,.,/,.,/,/,/
COc1ccccc1-c1noc2c1C(=O)N(Cc1cn(-c3ccccc3OC)nn1)CC2,18.4µM,/,?,/,.,/
Cc1noc(C)c1-c1nccc(N2CCNCC2)n1,.,/,.,/,/,/
COc1ccc(C(=O)Cn2c(C)nc([N+](=O)[O-])c2Br)cc1,23µM,?,7.3µM,?,/,.
OC(CN1CCc2ccccc2C1)c1ccccc1 (configuration not stated),.,?,.,.,.,.
COc1ccc(S(=O)(=O)NNC(=O)Cc2csc(C)n2)cc1[N+](=O)[O-],.,.,?,.,.,.
CC(C)CCNC(=O)Cc1ccc(Nc2nc(=S)[nH]c3ccccc23)cc1,?,.,.,.,-65,.
Cc1ccc(C(=O)NCc2ccco2)c(C)c1,.,.,.,.,.,.[9.22 µM]
O=S(=O)(c1ccc2c(c1)C(=NO)c1cc(S(=O)(=O)N3CCCCC3)ccc1-2)N1CCCCC1,2.9µM,2.1µM,4.1µM,?,-85,12µM
O=C(OCc1cn([C@H]2C[C@H](c3ccc(Cl)cc3)N(C(=O)C3CCCCC3)C[C@@H]2O)nn1)c1ccccc1,.,/,.,/,?,/
CC(C)Sc1nc2ccccc2n1CC(=O)O,.,.,.,?,.,.
CC1=CCC2C(=O)N(c3ccc4ccccc4n3)C(=O)C2C1 (configuration not stated),.,.,.,.,.,.
O=C(CN1C(=O)C2C3C=CC(C3)C2C1=O)NCCc1ccccc1 (configuration not stated),23µM,?,12µM,.,.,?
CSCc1cc(C(=O)NC2CC2)c(N)s1,?,/,?,/,.,/
C=CCn1c(SCC(=O)N2CCC(C)CC2)nc2c([nH]c3ccccc32)c1=O,?,/,?,/,.,/
COc1ccccc1C(=O)NC(=O)CSc1nnnn1C,.,.,.,.,.,.
SMILES,TDP1 cell noCPT,MCF10A rereplic,TDP1 cell CPT,BCR signal inh,IL1B secr inh,SW480 rereplic
COc1ccc(CNc2ncc(-c3ccc(Cl)cc3)n2C)c(OC)c1OC,?,?,?,.,.,?
COc1ccccc1N1CCN(S(=O)(=O)c2c(C)[nH]c(=O)[nH]c2=O)CC1,.,.,.,.,.,.
COc1ccc(-c2nc3c4ccccc4ccn3c2Cc2ccccc2C(F)(F)F)cc1OC,16µM,/,?,/,.,/
CCOc1ccc(NS(=O)(=O)c2ccc(C)c(C(=O)NCCCn3ccnc3)c2)cc1,.,?,.,.,.,.
COc1ccccc1NC(=O)c1oc2ccccc2c1NC(=O)c1cccc(OC)c1OC,5.8µM,/,5.8µM,/,/,/
COc1ccc(CN2CSC(=S)N(Cc3ccccc3)C2)cc1,?,?,?,?,.,?
CCOC(=O)N1CCN(C(=O)c2cn(CCOC)c(=O)c3c2c2ccccc2n3C)CC1,.,.,.,.,.,.
COc1cc(/C=C2\SC(=S)N(CCC(=O)N3CCN(C)CC3)C2=O)cc(OC)c1OC,14.6µM,?,?,.,.,.
COc1ccc(/C=C2\Sc3ccc(C(=O)NC4CC4)cc3N(C)C2=O)cc1OC,?,?,?,?,.,.
C[C@@H]1Cc2c(O)c(O)cc(O)c2C(=O)O1,?,.,?,.,.,.
CC(=O)NC(c1ccccc1)c1nc(-c2cc3ccccc3o2)cs1 (configuration not stated),?,/,23µM,/,.,/
Cc1ccc2[nH]c(=O)c(CN(Cc3ccccc3)Cc3nnnn3Cc3ccccc3)cc2c1,13µM,/,?,/,/,/
CC(=O)Nc1cccc(NC(=O)CCNC(=O)c2ccccc2)c1,.,.,.,.,.,.
O=C1c2ccccc2N[C@@H]2C=CC[C@@H]2N1O,.,.,.,.,.,25.9µM
O=[N+]([O-])c1ccc(N=Nc2c(O)[nH]c3ccc(F)cc23)cc1,?,7.3µM,?,?,.,?
COc1ccc(C(C#N)=Cc2ccc(N(C)CCC#N)cc2)cc1,26µM,/,23µM,/,.,/
C[C@H](O)[C@@H]1C(=O)N2CCc3c([nH]c4ccccc34)[C@@H]2C[C@@H]1N(C)S(=O)(=O)c1ccccc1,23µM,/,?,/,.,/
CC(C)(C)c1ccc(S(=O)(=O)n2c(CN3CCOCC3)nc3ccccc32)cc1,?,.,20.6µM,.,.,.
O=C(CCc1nnc2ccc(N3CCC4(CC3)OCCO4)nn12)NCc1ccc(F)cc1,.,.,.,.,.,.
CCN(CC)c1cc2c(cc1F)c(=O)c(S(=O)(=O)c1ccc(OC)cc1)cn2Cc1ccccc1,23µM,/,?,/,/,/
Cc1c(C(=O)N(Cc2ccco2)Cc2ccccc2Cl)oc2ccc(F)cc12,14.6µM,/,?,/,/,/
CC1CCN(C(=O)c2[nH]cnc2C(=O)N[C@@H](CCCCNC(=O)OC(C)(C)C)C(=O)OC(C)(C)C)CC1,?,?,?,.,.,.
COc1cc(OC)cc(-c2oc(=O)c3cc(OC)c(OC)cc3c2/C=C/c2ccc(F)cc2)c1,?,.,?,.,.,.[9.22 µM]
